Experiment: small molecules captured by biotinylated probe aFST – biochemical, small-molecule microarray, fluorescence 635/667, stem cell growth factor project, primary screen (AID 1086);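 further: score merges 667 nm fluorescence with signal-to-noise of each printed compound spot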
Conditions: higher = more signal

Q: For `COCC(=C=CC[C@@H](O)c1ccccc1OCCO)C[C@@H](O)c1ccccn1`, which composite z-score is on record?
A: -0.0376

Q: With `COc1ccc([Si](C)(C)[C@H]2[C@H](CCO)O[C@@]3(C(=O)N(Cc4cccc(N5CCOC5=O)c4)c4ccccc43)[C@@H]2C)cc1` as the compound, how does the composite z-score read?
A: -0.292

Q: Which composite z-score does the source give for `COC(=O)C(CC#Cc1ccc2c(c1)[C@]1(C(=O)N2)[C@H](C(=O)N2CCc3cc(OC)c(OC)cc3C2)[C@H]2C(=O)O[C@H](c3ccccc3)[C@H](c3ccccc3)N2[C@@H]1c1ccc(O)cc1)C(=O)OC` here?
A: 0.288

Q: Which composite z-score does the source give for `COc1ccc([Si](C)(C)[C@H]2[C@H](CCn3cc(CCO)nn3)O[C@@]3(C(=O)N(Cc4cccc(N5C(=O)c6cccc7cccc5c67)c4)c4ccccc43)[C@@H]2C)cc1` here?
A: 0.395

Q: For `C[C@H]1ON(c2ccccc2)[C@@H](c2ccccc2)[C@@H]1C(=O)N1C(=O)OC[C@@H]1c1ccccc1`, which composite z-score is on record?
A: 0.0477

Q: For `COc1ccc(C#Cc2ccc3c(c2)[C@]2(C(=O)N3)[C@H](C(=O)O)[C@H]3C(=O)O[C@H](c4ccccc4)[C@H](c4ccccc4)N3[C@@H]2c2ccc(OCCO)cc2)cc1`, which composite z-score is on record?
A: 0.794

Q: Which composite z-score does the source give for `C=CCC(OC(C)=O)[C@@H]1[C@@H](N(Cc2ccc(-c3ccccc3)cc2)C(=O)Cc2ccc(OC)cc2)c2cc(OCCCO)ccc2N1C(=O)c1ccc(-c2ccccc2)cc1` (some centres undefined) here?
A: 0.0321

Q: Which composite z-score does the source give for `Cc1ccc(S[C@]2(C(=O)NCC(C)C)CC(=O)N(C3CCCCC3)[C@@H]2c2ccc(CO)cc2I)cc1` here?
A: 0.0997

Q: With `COC(=O)C(CC#Cc1ccc2c(c1)[C@]1(C(=O)N2)[C@H](c2ccc(OCCO)cc2)N2[C@H](c3ccccc3)[C@H](c3ccccc3)OC(=O)[C@H]2[C@@H]1C(=O)O)C(=O)OC` as the compound, how does the composite z-score read?
A: 1.37

Reference: PubChem BioAssay
